For 40 compounds, Percent Effect results are on record in ChEMBL document CHEMBL3988442, “University of Dundee, Small-Polar-MMV Screening Library” (2021).

In the first test the target is T1, Aspartate--tRNA(Asp/Asn) ligase (Mycobacterium tuberculosis (strain ATCC 25618 / H37Rv)) (UniProt P9WFW3). Further: in the data most compounds retested in dose-response had high values.
T1 sequence (whole entry): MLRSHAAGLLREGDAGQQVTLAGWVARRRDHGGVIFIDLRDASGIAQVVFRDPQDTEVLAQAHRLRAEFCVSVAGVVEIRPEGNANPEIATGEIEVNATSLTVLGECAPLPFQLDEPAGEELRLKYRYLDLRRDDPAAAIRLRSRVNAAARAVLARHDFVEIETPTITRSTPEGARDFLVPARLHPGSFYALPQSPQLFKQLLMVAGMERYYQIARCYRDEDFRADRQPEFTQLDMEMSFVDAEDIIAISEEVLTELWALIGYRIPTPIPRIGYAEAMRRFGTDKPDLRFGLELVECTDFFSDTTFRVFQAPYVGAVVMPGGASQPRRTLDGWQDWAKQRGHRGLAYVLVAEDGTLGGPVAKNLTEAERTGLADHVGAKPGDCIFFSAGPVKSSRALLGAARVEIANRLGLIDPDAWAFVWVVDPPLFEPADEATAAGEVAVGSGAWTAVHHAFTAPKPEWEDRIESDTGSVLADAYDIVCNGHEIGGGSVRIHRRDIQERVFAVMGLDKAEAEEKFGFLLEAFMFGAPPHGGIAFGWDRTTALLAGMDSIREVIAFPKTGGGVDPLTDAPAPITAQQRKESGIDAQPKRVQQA
Briefly: Assay for Asp RNA synthetase-1 from Mycobacterium tuberculosis. It counts as functional. Further details: scale not given: direction of the effect not stated beside the values. The conditions noted are these: 30 µM.
As for `c1cn(Cc2nnc(C3CCN(c4nccs4)CC3)n2C2CC2)cn1`, the Percent Effect is -3.69%.
As for `Cc1cc(F)ccc1CN1CCC(O)(CN2CCCCC2)C1` (stereo not given), the Percent Effect was -0.747%.
On the same count and under the same terms, for `Cc1ccc(CNC(=O)NCc2csc(C)n2)cn1` the value was -3.34%; for `CN1CCN(Cc2cccnc2)C2(CCN(c3ncc(F)cn3)C2)C1=O` (stereo not given), 4.87%; for `CSc1cccc(CN(C)C(=O)C2CC(=O)N(CCN(C)C)C2)c1` (stereo not given), -2.59%.
For the compound `CCN(CC1CN(Cc2ncc(C)o2)CCO1)c1cccnn1` (stereo not given), the Percent Effect was -1.34%.
Still for that read-out and setting: for `COc1ccnc(N2CCN(C(=O)NCc3ccc(C)s3)CC2)n1` the value was -2.05%.
Turning to `N#Cc1cccc(CS(=O)(=O)NCCC(O)c2ccccc2)c1` (stereo not given), the Percent Effect is -1.46%.
Same read-out and setting: the value for `O=C(NC1CC1)[C@@H]1CCO[C@@H]2CCN(C3CCOCC3)C[C@H]21` was 5.8%; that for `O=C(O)C(c1ccc2c(c1)OCCO2)N1CCCCCC1` (stereo not given) was -3.23%; that for `O=C(NCCNc1ncccn1)C1CCN(c2ncccn2)CC1` was -0.874%.
Same read-out and setting: the value for `CC(C)(C)N1CC(C(=O)N2CCN(CCn3cccc3)CC2)CC1=O` (stereo not given) was 1.18%; that for `O=C(c1cc(COc2ccc3c(c2)OCO3)[nH]n1)N1CCOCC1` was -0.0228%.
Turning to `Cc1noc(C)c1C(=O)N(C)Cc1nc(-c2ccccn2)no1`, the Percent Effect was -3.85%.
Still for that read-out and setting: for `CCCNC(=O)CCNC(=O)Cc1nc(-c2ccco2)oc1C` the value was 2.08%.
On the same count and under the same terms, the value for `CCN(CC)CC(=O)NCCc1csc(N2CCCC2)n1` was 1.28%.
Same read-out and setting: for `O=C(CCc1c[nH]cn1)N1CC[C@@H](c2ccc3ccccc3c2)[C@H](O)C1` the value was -0.632%; for `CC1CCN(C(CNC(=O)CCn2cccn2)c2cccs2)CC1` (stereo not given), -0.241%; for `Fc1ccc(-c2nnc(CN3CCCC3Cn3cncn3)o2)cc1` (stereo not given), -1.49%.
Turning to `CCC(=O)N1CCc2[nH]cnc2C12CCN(C(=O)c1snnc1C)CC2`, the Percent Effect was determined as 1.62%.
As to `COc1ccccc1CN(C)c1nccc(-c2cn(C)nc2C)n1`, the Percent Effect is -1.34%.
Same read-out and setting: the value for `N#CC(Sc1nnnn1C1CCOCC1)C1CCCCC1` (stereo not given) was -2.4%; that for `COc1ncccc1NC(=O)N1CCC(CNC(C)=O)CC1` was -1.39%.
Take `Cc1nnsc1C(=O)N1CCC2(CC1)c1nc[nH]c1CCN2CC(C)C`: the Percent Effect was -1.53%.
Still for that read-out and setting: the value for `Cc1cnn(C2CN(CC(O)c3ccc(F)cc3)C2)c1` (stereo not given) was -2.19%; that for `CCn1nc(CC(C)C)cc1C(=O)N1C[C@H](O)[C@@H](N2CCCCC2)C1` was -2.61%; that for `CCc1nc(NS(=O)(=O)c2cc(C)ccc2F)no1` was -2.52%.
Regarding `CN(CCNC(=O)N1CCN(Cc2ccon2)CC1)c1ccccc1`, the Percent Effect was determined as 2.1%.
On to `Cc1ccc(C#N)c(N2CCC(c3nccn3CCN(C)C)CC2)n1`, for which the Percent Effect was -1.39%.
`c1ccc(-c2cnc(CNCC3CCCN3c3cccnn3)o2)cc1` (stereo not given): the Percent Effect stood at 1.15%.
On the same count and under the same terms, the value for `CCNC(=O)c1ccc(N2CCCC(c3nccn3C(C)C)C2)nc1` (stereo not given) was -3.8%; that for `CN(C)CCCNC(=O)c1cc(Br)c2c(c1)OCCO2` was 0.724%; that for `CCC(=O)N1CC[C@@H](c2ccc3ccccc3c2)[C@H](O)C1` was 2.26%.
Still for that read-out and setting: for `CN(C)CCn1c(=O)oc2ccc(NC(=O)C3CCCO3)cc21` (stereo not given) the value was -2.08%; for `Cc1cnc(C)c(N2CCN(Cc3ccc(-c4cc[nH]n4)o3)CC2)n1`, 0.816%; for `O=C1CCCN1CC1CN(C(=O)CC2CCCC2)Cc2nccn2C1` (stereo not given), 4.01%.
Same read-out and setting: the value for `CNC(=O)NC(=O)CN1CCC(c2c[nH]c3ccc(OC)cc23)CC1` was -2.54%.
Consider `O=C(NCc1ccccn1)c1nnn(-c2ccc(Br)cc2)n1`, for which the Percent Effect was -5.38%.
As for `CSC(C)(C)CNC(=O)NC1CCN(C)CC1`, the Percent Effect is -4.75%.
Turning to `CCSCCC(=O)Nc1ncn(Cc2cccnc2)n1`, the Percent Effect was -2.31%.

Another test addresses Shiga toxin 2 (Escherichia coli O157:H7) (UniProt P09385+P09386). The experiment in a line: E. coli 0.157:H7 Shiga Toxin SOP - stx2 screening assay. The format is functional. Further details: scale not given: direction of the effect not stated beside the values. Conditions: 30 µM.
As for `Cc1ccc(CNC(=O)NCc2csc(C)n2)cn1`, the Percent Effect is -8.48%.
Still for that read-out and setting: for `CN1CCN(Cc2cccnc2)C2(CCN(c3ncc(F)cn3)C2)C1=O` (stereo not given) the value was -19.6%; for `COc1ccnc(N2CCN(C(=O)NCc3ccc(C)s3)CC2)n1`, 31.8%.
On to `O=C(NC1CC1)[C@@H]1CCO[C@@H]2CCN(C3CCOCC3)C[C@H]21`, for which the Percent Effect is -34.3%.
The same measure, in the same setting: for `O=C(NCCNc1ncccn1)C1CCN(c2ncccn2)CC1` the value was 5.72%.
On the same count and under the same terms, for `O=C(c1cc(COc2ccc3c(c2)OCO3)[nH]n1)N1CCOCC1` the value was -36.8%.
Turning to `Fc1ccc(-c2nnc(CN3CCCC3Cn3cncn3)o2)cc1` (stereo not given), the Percent Effect is -12.6%.
Consider `c1ccc(-c2cnc(CNCC3CCCN3c3cccnn3)o2)cc1` (stereo not given), for which the Percent Effect was 11.4%.
As for `O=C1CCCN1CC1CN(C(=O)CC2CCCC2)Cc2nccn2C1` (stereo not given), the Percent Effect was -4.12%.
On the same count and under the same terms, the value for `O=C(NCc1ccccn1)c1nnn(-c2ccc(Br)cc2)n1` was -13.6%.
